Laboratory results: PubChem BioAssay (NCATS)
Inconclusive results are not listed. Unmarked numbers belong to inactive results. Activity calls are given as the source filed them. Calls come from the whole dose curve; as a rule, active = well fitted cell-killing curve with a large enough effect; inconclusive = small, poorly fitted or top-dose-only effect; inactive = no such curve, though single readings can be large or run the other way.

Assay: qHTS of pediatric cancer cell lines to identify multiple opportunities for drug repurposing: Primary screen for MG 63 (6-TG R) cells (AID 1347105); note: nearly all actives have a fitted effect of over 50% in size
Details: MG 63 (6-TG R) viability, CellTiter-Glo, 48 h; series mostly up to 46 µM; activity change, negative = cytotoxic: at the top concentration
In short: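 Quantitative HTS format: each compound titrated (MIPE 11 points from 0.78 nM, NPC 8 points from 0.59 nM) onto cells plated 5 hours earlier. After 48 h at 37 degrees C, CellTiter-Glo luminescence was recorded.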
% is set by controls: 0 for no effect and ±100 for the full control effect; potency is the fitted concentration of half-maximal effect.

Row | Structure (SMILES) | activity change, negative = cytotoxic [%] | Potency
1 | c1ccc2c(Oc3nc(Nc4ccc(N5CCOCC5)cc4)c4ncn(C5CCCCC5)c4n3)cccc2c1 | -22.5 | 
2 | CNC(=O)Nc1ccc(-c2nc(N3CC4CCC(C3)O4)c3cnn(C4CCC5(CC4)OCCO5)c3n2)cc1 |  | 0.0118 µM (active)
3 | O=[N+]([O-])c1cn2c(n1)OC[C@@H](OCc1ccc(OC(F)(F)F)cc1)C2 | 30.7 | 
4 | Nc1cccc2c1C(=O)N(C1CCC(=O)NC1=O)C2=O (stereo not drawn) | -17.7 | 
5 | Cc1ccc(-n2[nH]c(C)c(N=Nc3cccc(-c4cccc(C(=O)O)c4)c3O)c2=O)cc1C |  | 21.1 µM (active)
6 | N#CC(=C(N)Sc1ccc(N)cc1)c1ccccc1C(F)(F)F | -8.54 | 
7 | Cc1coc2c1C(=O)C(=O)c1c-2ccc2c(C)cccc12 | -7.98 | 
8 | CC(C)n1cnc2c(NCCc3ccc(O)cc3)nc(-c3csc4ccccc34)nc21 |  | 18.7 µM (active)
9 | CS(=O)(=O)N1CCc2c(-c3cnc(N)nc3)nc(N3CCOCC3)nc21 |  | 0.118 µM (active)
10 | COc1cc(OC)c(C=CS(=O)(=O)Cc2ccc(OC)c(NCC(=O)O)c2)c(OC)c1 | -12.6 | 
11 | C[C@@H](Cc1cc2c(c(C(N)=O)c1)N(CCCO)CC2)NCCOc1ccccc1OCC(F)(F)F | 27.2 | 
12 | CC(=O)O[C@@]12CO[C@H]1C[C@H](O)[C@@]1(C)C(=O)[C@H](O)C3=C(C)[C@@H](OC(=O)C(O)[C@@H](NC(=O)OC(C)(C)C)c4ccccc4)C[C@@](O)([C@@H](OC(=O)c4ccccc4)[C@@H]21)C3(C)C (stereo partly drawn) | -42.9 | 
13 | COC(=O)C1C2CC3c4[nH]c5cc(OC)ccc5c4CCN3CC2CC(OC(=O)c2cc(OC)c(OC)c(OC)c2)C1OC (stereo not drawn) | -27.4 | 
